Laboratory results from the supplement of paper PMC7380943.

Experiments:
[1] = tested on: CLZ3 (HCA2 human fibroblast dual HR-NHEJ reporter); assay: NHEJ repair efficiency (GFP+ cells) relative to control (log10 fold); higher = more non-homologous end joining; settings: 5 µM; doxycycline 0.5 ug/mL
[2] = tested on: CLZ3 (HCA2 human fibroblast dual HR-NHEJ reporter); assay: HR repair efficiency (tdTomato+ cells) relative to control (log10 fold); higher = more homologous recombination; settings: 5 µM; doxycycline 0.5 ug/mL
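Wherever HR repair efficiency (tdTomato+ cells) relative to control is given: compound given one day before doxycycline, which switches on I-SceI endonuclease expression to create double-strand breaks within the integrated reporter.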
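Wherever NHEJ repair efficiency (GFP+ cells) relative to control is given: compound given one day ahead of doxycycline, which switches on I-SceI endonuclease to cut the chromosomally integrated reporter and create DSBs.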

| Structure (SMILES) | NHEJ repair efficiency (log10) [1] | HR repair efficiency (log10) [2] |
| --- | --- | --- |
| O=C1/C(=C2\Nc3ccccc3C2=O)Nc2ccccc21 [Indigo] | -0.108 | -0.0903 |
| C=C(C)[C@H](CC=C(C)C)Cc1c(O)cc(OC)c2c1O[C@H](c1ccc(O)cc1O)CC2=O [Kurarinone] | 0.0108 | 0.0158 |
| CO[C@H]1O[C@@H]2O[C@@]3(C)CC[C@H]4[C@H](C)CC[C@@H]([C@H]1C)[C@@]24OO3 [Artemether] | 0.125 | 0.186 |
| COc1cc2c(cc1OC)[C@@H]1Cc3ccc(OC)c(OC)c3CN1CC2 [Rotundine] | -0.0594 | 0.112 |
| Oc1cc(O)c2c(c1)O[C@H](c1ccc(O)c(O)c1)[C@H](O)C2 [Epicatechin (EC)] | -0.238 | -0.306 |
| COc1cc(/C=C/CO)ccc1O[C@@H]1O[C@H](CO)[C@@H](O)[C@H](O)[C@H]1O [Coniferin] | 0.0205 | 0.0767 |
| C=C1C[C@@]23CC[C@H]4[C@@](C)(CCC[C@@]4(C)C(=O)O[C@@H]4O[C@H](CO)[C@@H](O)[C@H](O)[C@H]4O)[C@@H]2CC[C@]1(O[C@@H]1O[C@H](CO)[C@@H](O)[C@H](O)[C@H]1O)C3 [Rubusoside] | 0.0726 | 0.0779 |
| C=C1CCC[C@]2(C)C[C@@H]3OC(=O)C(C)=C3C[C@@H]12 [Atractylenolide Ii] | -0.0767 | 0.118 |
| CC(C)=CCC[C@](C)(O[C@@H]1O[C@H](CO[C@@H]2O[C@@H](CO)[C@H](O)[C@H]2O)[C@@H](O)[C@H](O)[C@H]1O)[C@H]1CC[C@]2(C)[C@@H]1[C@H](O)C[C@@H]1[C@@]3(C)CC[C@H](O[C@@H]4O[C@H](CO)[C@@H](O)[C@H](O)[C@H]4O[C@@H]4O[C@H](CO)[C@@H](O)[C@H](O)[C@H]4O)C(C)(C)[C@@H]3CC[C@]12C [Ginsenoside Rc] | 0.0541 | 0.0964 |
